# PubChem BioAssay AID504332 (National Center for Advancing Translational Sciences (NCATS), 2011)
# In all, about 350,000 compounds went through this assay and about 31,000 (8.9%) were called active. Inconclusive results (about 15%) are left out. Shown is part of a subset that was picked to be rich in actives. Unmarked numbers belong to inactive results. Calls follow the shape of the dose curve; as a rule, active = well fitted inhibition curve with a large enough effect; inconclusive = small, poorly fitted or top-dose-only effect; inactive = no such curve, though single readings can be large or run the other way.
# Target: Histone-lysine N-methyltransferase EHMT2 (Homo sapiens) (UniProt Q96KQ7)
# Sequence (Q96KQ7 913-1193 limits assumed): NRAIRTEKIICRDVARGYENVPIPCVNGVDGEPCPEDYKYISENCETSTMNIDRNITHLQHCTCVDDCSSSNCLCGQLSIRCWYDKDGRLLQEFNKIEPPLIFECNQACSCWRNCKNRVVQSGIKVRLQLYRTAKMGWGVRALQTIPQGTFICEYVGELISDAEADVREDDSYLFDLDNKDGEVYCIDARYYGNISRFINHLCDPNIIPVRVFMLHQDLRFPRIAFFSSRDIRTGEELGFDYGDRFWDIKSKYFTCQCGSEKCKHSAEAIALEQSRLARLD
# Test: qHTS Assay for Inhibitors of Histone Lysine Methyltransferase G9a; also: nearly all actives have a fitted effect of over 75% in size
# Conditions: G9a H3K9 monomethylation, AlphaScreen, 2 h; series mostly up to 59 µM; activity, negative = inhibition: at the top concentration
# How it was run: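 Using a bead-based AlphaScreen, monomethylated H3K9 product from 2 h room-temperature reactions (G9a 20 nM, peptide 500 nM, SAM 20 uM) was detected with 0.5 ug/mL rabbit anti-H3K9me1 antibody.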
# % is scaled to controls: 0 for no effect and ±100 for the full control effect; potency is read from the fitted curve at half-maximal effect.
SMILES,"activity, negative = inhibition",Potency
Fc1ccc(COc2cccc(-c3n[nH]c(=S)o3)c2)cc1,–,5.01 µM (active)
Cc1nc2cc(NC(=O)Nc3cccc(F)c3)ccc2n1C,23.6% [at 12.7 µM],–
Cc1ccc(-c2cc(-c3coc4ccccc4c3=O)c3c(n2)-c2cc(Cl)ccc2OC3)cc1,-32.2%,–
COc1ccccc1OCC(=O)Nc1ccccc1C(=O)NC1CC1,-4.61% [at 0.501 µM],–
O=C(NNC(=S)NCCCN1CCOCC1)c1ccncc1,–,20 µM (active)
CCN(CC(=O)Nc1ccc(OC)cc1)C(=O)c1ccc(=O)n(Cc2ccccc2)n1,25%,–
CC1(C)CC(=O)C(C=NCCN2CCN(C(=S)Nc3cccc(Cl)c3)CC2)=C(O)C1,-2.18% [at 0.501 µM],–
CCCCn1c(=O)c2oc3ccccc3c2n(CC(=O)Nc2ccccc2OC)c1=O,6.86%,–
NC(=O)CSc1nc2c(oc3ccccc32)c(=O)n1Cc1ccccc1,0.31%,–
CCC(C(=O)Nc1cccc(Cl)c1C)n1nc(-c2ccc(C)cc2)ccc1=O (stereo not drawn),–,inactive
C1=C(N2CCOCC2)/C(=C/c2nc3ccccc3[nH]2)CC1,–,20 µM (active)
CCOC(=O)c1sc(NC(=O)C2CSC3(C)CCC(=O)N23)nc1C (stereo not drawn),20.6% [at 12.7 µM],–
Cc1ccc(CNC(=O)C(=O)c2cn(CC(=O)N3CCCC3)c3ccccc23)cc1,30.1% [at 102 µM],–
COc1ccccc1CNS(=O)(=O)c1cc(Br)cc2c1N(C(C)=O)C(C)C2 (stereo not drawn),2.53%,–
c1ccc(-n2nc3ccccc3n2)cc1,3.29%,–
CC(NCc1cccs1)C(=O)Nc1cc(Cl)cc(Cl)c1 (stereo not drawn),–,5.01 µM (active)
CC(C(=O)N(C)CC(=O)Nc1ccccc1C(F)(F)F)N1C(=O)c2ccccc2C1=O (stereo not drawn),8.77% [at 12.7 µM],–
Cc1ccc(S(=O)(=O)N(C)C)cc1NC(=O)COC(=O)c1c(C)noc1C,-6.63%,–
CC(C)(C)C(=O)COC(=O)c1cc(S(=O)(=O)N2CCCCC2)ccc1N1CCOCC1,-0.482% [at 102 µM],–
S=c1[nH]nc2c3c4c(sc3ncn12)CCCC4,–,1.12 µM (active)
CN(CC1CCCN(CCc2cccc(C(F)(F)F)c2)C1)C(=O)c1ccc2nc[nH]c2c1 (stereo not drawn),-8.11% [at 102 µM],–
CCN(C(=O)COc1ccc(C(=O)c2ccccc2)cc1)c1ccccc1,-6.14%,–

SMILES,"activity, negative = inhibition",Potency
Cc1ccc(S(=O)(=O)NCc2nc3nc(C)cc(C)n3n2)cc1,-4.11%,–
CCC(=O)N1CCc2cc(Br)cc(S(=O)(=O)Nc3ccc(C)cc3C)c21,-3.03%,–
CC(=O)Nc1ccc(S(=O)(=O)NNC(=O)CCc2ccccc2)cc1,-29% [at 12.7 µM],–
Cc1c(Cl)cccc1NC(=O)N1CCN(C(=O)c2nsc3ccccc23)CC1,5.81%,–
Cc1ccc(NC(=O)COC(=O)CNC(=O)c2ccc(Cl)cc2Cl)cc1S(=O)(=O)N1CCOCC1,–,50.1 µM (active)
COc1ccccc1Nc1nnc(SC(C)C(=O)NC2CC2)s1 (stereo not drawn),-13.1% [at 12.7 µM],–
C/C(=N\Nc1cccc(C(=O)O)c1)c1ccc2c(c1)Nc1ccccc1S2,–,3.16 µM (active)
COc1cc2[nH]c(=S)n(Cc3ccc(F)cc3)c(=O)c2cc1OC,9.96% [at 102 µM],–
Cc1ccc(S(=O)(=O)N[C@@H](Cc2ccccc2)C(=O)N2CCC(C(=O)N[C@H](C(=O)O)C(C)O)CC2)cc1 (stereo partly drawn),–,inactive
CCOc1ccc(NC(=O)CCC(=O)N2CC(C)Oc3ccc(C)cc32)cc1 (stereo not drawn),2.04%,–
O=C(Cn1cc(C(F)(F)F)ccc1=O)N/N=C/c1ccc(Cl)cc1Cl,1.22%,–
C/C=C/c1ccc(OCC(O)CN2CCCCCCC2)c(OC)c1 (stereo not drawn),–,20 µM (active)
CC(C)C(NC(=O)c1c(F)cccc1F)C(=O)NCc1ccncc1 (stereo not drawn),-32.8% [at 102 µM],–
COc1ccc2[nH]c(C(=O)N/N=C/c3cc(OC)c(OC)c(OC)c3)cc2c1,10.8% [at 102 µM],–
O=C(CN1CCOCC1)Nc1ccc(NC(=O)CN2CCOCC2)c(Cl)c1,-22.4% [at 102 µM],–
CC1CCCC(C)N1C(=O)CN1CCN(c2nc(-c3ccc(F)cc3)cs2)CC1 (stereo not drawn),-13.6%,–
COc1cc2c(cc1OC)C(c1ccc(C)o1)CC(=O)N2 (stereo not drawn),–,20 µM (active)
O=C1c2ccccc2C(=O)N1CCC#Cc1ccc2cc(C3(O)CCCCC3)oc(=O)c2c1,1.05% [at 0.501 µM],–
COC(=O)c1sc(=S)n(-c2ccccc2)c1N,–,3.16 µM (active)
O=C(COC(=O)c1ccccc1Cl)NC1CCCCCCC1,6.1% [at 0.501 µM],–
CN(CC(=O)Nc1cccc(F)c1)C(=O)C1CC(=O)N(CCc2ccccc2)C1 (stereo not drawn),-1.48% [at 102 µM],–
COc1ccc([C@H]2CC(=O)C=C(c3ccc(OC(F)(F)F)cc3)C2)cc1OC,-10% [at 2.33 µM],–

SMILES,"activity, negative = inhibition",Potency
O=C(NCCN1CCN(C(=O)c2cccc([N+](=O)[O-])c2)CC1)C(=O)NCc1ccc(Cl)cc1,1.83% [at 102 µM],–
CCC(C)(C)n1nnnc1C(c1ccccc1OC)N1CCSCC1 (stereo not drawn),-7.71%,–
Cc1ccc(C2SCC(=O)N2c2ccccc2)cc1 (stereo not drawn),-19.3% [at 102 µM],–
COc1cc(C(=O)NNC(=O)CN2C(=O)NC3(CCCC3)C2=O)cc(OC)c1OC,-2.65%,–
CC(C)(C)n1ncc2c(=O)n(Cc3c(Cl)cccc3Br)cnc21,-12.6% [at 2.33 µM],–
CCOC(=O)c1ccccc1NC(=O)c1sc2nc(-c3ccc(F)cc3)cn2c1C,0.0457%,–
O=C1Nc2cc(C(=O)N3CCN(c4ccc(F)cc4)CC3)ccc2NC1CSCc1cccc(F)c1 (stereo not drawn),–,10 µM (active)
CC(=O)Nc1ccc(S(=O)(=O)N2CCN(C3CCCCCCC3)CC2)cc1,6.22%,–
O=C(CNC(=O)c1ccc(Cl)cc1Cl)NCC(=O)Nc1ccccc1N1CCOCC1,–,89.1 µM (active)
CC(C)c1cc(C(=O)O)n[nH]1,–,44.7 µM (active)
CCOC(=O)N1CCN(CC(=O)n2c(C)c(C)c3ccccc32)CC1,–,12.6 µM (active)
COc1ccc(CCNC(=O)c2ccc3c(c2)sc2nc(-c4ccc(C)cc4)cn23)cc1OC,5.17%,–
CCc1ccc(Sc2cc(C(=O)NCCCOC(C)C)c3ccccc3n2)cc1,14.5%,–
O=C(O)c1ccc(NC(=O)c2ccc(COc3ccc(Cl)cc3)o2)cc1,2.31% [at 102 µM],–
O=C1CC2(CCN(C(=O)COc3ccc(F)cc3)CC2)Oc2ccccc21,-12.9% [at 102 µM],–
CN(C)CCCn1c(N)c(C#N)c2nc(C#N)c(C#N)nc21,–,25.1 µM (active)
Nc1ccccc1Sc1ccc(C(F)(F)F)cc1[N+](=O)[O-],–,39.8 µM (active)
CCOc1ccc(OCC)c(Nc2nc3ccccc3n3nnnc23)c1,-4.9%,–
CCOc1ccc(N2C(=O)CSC2=NC#N)cc1,-16.5% [at 12.7 µM],–
COc1ccc(/C=C/C(=O)c2cc(Br)ccc(=O)c2O)cc1,–,10 µM (active)
CC(CNC(=O)c1nnc(Cc2cccc(F)c2)o1)c1ccccc1 (stereo not drawn),-21.9%,–
COc1ccc(CCNC(=O)CCNS(=O)(=O)c2cc(Br)cnc2N)cc1OC,4.51%,–

SMILES,"activity, negative = inhibition",Potency
COC(=O)C1=C(C)N(c2ccc(Br)cc2)C(=O)/C1=C\c1ccco1,-24.3%,–
CC(C)(C)C(=O)N1CCC[C@@]1(CO)C(=O)O,–,14.1 µM (active)
CCOC(=O)c1c(NC(=O)CSc2nnc(C)c(=O)[nH]2)sc2c1CCC2,-30.7%,–
OCC[C@H]1C[C@H](O)[C@@H](O)[C@]2(CCc3ccccc3O2)O1,7.67% [at 2.33 µM],–
S=C(NCCc1ccccc1)N1CCCCC1,-19.5% [at 102 µM],–
Cc1nn(-c2ccccc2)c(C)c1NC(=O)COc1ccc(Cl)cc1Cl,26.6%,–
O=C(CSc1nc(Nc2ccc(F)c(F)c2)c2ccccc2n1)c1ccc(Cl)cc1,3.17%,–
Cc1c(NS(=O)(=O)c2cc(C(=O)NCCc3ccc(F)cc3)cc(Cl)c2Cl)c(=O)n(-c2ccccc2)n1C,-13.8% [at 102 µM],–
CCN(CC(=O)Nc1ccccc1C(=O)NC1CC1)Cc1cccs1,-3.89% [at 102 µM],–
O=C(/C=C/c1ccccc1)c1ccoc1,10.3% [at 12.7 µM],–
O=C(c1ccccc1)c1cc(-c2ccccn2)c(N2CCOCC2)s1,-7.68% [at 102 µM],–
Cc1cc(C)nc(N/N=C/c2ccc([N+](=O)[O-])o2)n1,-49.2% [at 102 µM],–
COc1ccc(-c2nc(CS(=O)CC(=O)N3CCc4ccccc4C3)c(C)o2)cc1 (stereo not drawn),–,28.2 µM (active)
O=C(c1ccc(C(F)(F)F)cc1)N1CCC(c2nc(-c3ccc(S(=O)(=O)N4CCCC4)cc3)no2)CC1,1.19%,–
CN1CCN(c2nc3c(c(=O)[nH]c(=O)n3C)n2Cc2cccc3ccccc23)CC1,–,25.1 µM (active)
CC(C)c1ccc(S(=O)(=O)N2CCN(C(C)C(=O)NC3CCCC3)CC2)cc1 (stereo not drawn),-7.57% [at 2.33 µM],–
c1ccc(C(c2ccccc2)N2CCN(Cc3nnnn3C3CCCCC3)CC2)cc1,1.35%,–
CCn1cc(C(=O)NCc2ccccc2)c(=O)c2cc(S(=O)(=O)N3CCCCC3)ccc21,-1.02%,–
Cc1sc(NC(=O)C2=COCCO2)c(C#N)c1C,–,11.2 µM (active)
CCCN1CCN(CCCNC(=O)c2cnn(-c3ccc(C)cc3)c2-n2cccc2)CC1,-11.1%,–
CC1CCN(C(=O)COC(=O)c2cc(=O)[nH]c3ccccc23)CC1,-8.14% [at 12.7 µM],–
CCc1ccc(NC(=O)C2CCCN2S(=O)(=O)c2ccc3nc(-c4ccccc4)[nH]c3c2)cc1 (stereo not drawn),-30.7%,–

SMILES,"activity, negative = inhibition",Potency
CNc1ccc(-c2nc(-c3ccccc3C)no2)cc1[N+](=O)[O-],-37.9%,–
CCOC(=O)c1c(N)n(-c2cccc(C)c2C)c2nc3ccccc3nc12,2.49%,–
CCC(NC(=O)c1cc(COc2ccc(F)c(F)c2)on1)c1ccncc1 (stereo not drawn),13.4% [at 12.7 µM],–
CNC(=S)Nc1ccc([N+](=O)[O-])cc1,–,56.2 µM (active)
CCCCn1nc(C(=O)Nc2cccc(C(=O)NC3CC3)c2)c2ccccc2c1=O,5.39% [at 2.33 µM],–
O=C(C1CC1)N1CCN=C1SCc1ccc(Cl)cc1,1.29% [at 102 µM],–
CCOC(=O)CNc1nc(Cl)nc(Nc2ccccc2)n1,-16.2% [at 102 µM],–
CCOc1cc2[nH]c(=S)n(CCCN3CCCC3=O)c(=O)c2cc1OCC,-45.8% [at 12.7 µM],–
c1ccc(-c2oc3ncnc(N4CCOCC4)c3c2-c2ccccc2)cc1,-7.86% [at 12.7 µM],–
CC1=C(c2ccc(C)c(C)c2)S(=O)(=O)NC1=NCc1ccccc1Cl,–,inactive
COc1cccc(NC(=O)COC(=O)/C=C/c2ccco2)c1,13.7% [at 2.33 µM],–
Cc1cccc(-n2ncc(C(=O)N3CCC(C)CC3)c2C2CCN(C(=O)OC(C)(C)C)CC2)c1,-23.8%,–
COc1cc(C)ccc1OCCSc1nc2ccc(NC(=O)c3ccc(C)cc3)cc2s1,4.13%,–
COc1ccc(NC(=O)CCC(=O)Nc2nnc(C3CCCCC3)s2)cc1,-0.257% [at 102 µM],–
CCCCOc1ccc(-c2ncc(C(=O)OCC)c(N)n2)cc1,6.88% [at 12.7 µM],–
NC(=O)Cc1ccc2c(c1)[nH]c1ccccc12,15.3% [at 102 µM],–
O=C(CN1C(=O)COc2ccc(S(=O)(=O)N3CCCCCC3)cc21)N1CCN(c2cccc(C(F)(F)F)c2)CC1,-31.2%,–
C=CCn1c(SCc2ccccc2)nc2c1c(=O)[nH]c(=O)n2C,–,31.6 µM (active)
O=C1c2cccc3cccc(c23)N1CN1CCN(c2ccccn2)CC1,4.2%,–
Cc1cc(N2CCN(S(=O)(=O)c3ccc(C)c(C)c3)CC2)c2ccccc2n1,22.6% [at 12.7 µM],–
